Laboratory results: the supplement of paper PMC12350171
Where a name gives a salt, the structure may show the parent alone.

How the values were obtained:
Conditions in all cases: 20 µM
[1] = tested on: Salmonella enterica typhimurium; assay: growth AUC normalised to DMSO control (fraction of control); higher = less growth inhibition, active = hit call of the paper
In short: (§1)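 For the AUC endpoint, growth curves were integrated by the trapezoidal rule up to the exponential-to-stationary transition and normalised to DMSO controls on the same plate. The curves came from OD578 readings taken hourly for 24 h, in three biological replicates. Pathogens had been passaged anaerobically twice and inoculated at an OD578 of 0.01 into pre-reduced mGAM plates carrying 20 μM compound and 1% DMSO, sealed with breathable membranes. Medium for Haemophilus parainfluenzae also contained hemin and NAD.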

Shigella flexneri = assay: as above
In short: as §1

Vibrio cholerae = assay: as above
In short: as §1

[2] = tested on: Yersinia pseudotuberculosis; assay: as above
In short: as §1

P. vulgatus RND KO = assay: growth AUC normalised to DMSO control (median) (fraction of control); higher = less growth inhibition, active = hit call of the paper
In short: (§2)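 Anaerobic growth was tracked hourly at OD578 for 24 h in 96-well plates of mGAM seeded at OD578 0.01 with each approved-drug library compound at 20 μM and 1% DMSO. Strains had first been passaged twice overnight without oxygen. Three biological replicates were run. The reported median is the area under the curve, calculated by the trapezoidal rule on curves truncated at entry into stationary phase and normalised to vehicle wells on the same plate.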

P. vulgatus WT = assay: as above
In short: as §2

[3] = tested on: S. enterica typhimurium WT; assay: as above
In short: as §2

[4] = tested on: S. enterica typhimurium tolC KO; assay: as above
In short: as §2

Measured: growth AUC normalised to DMSO control
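Throughout, for growth AUC normalised to DMSO control (median): active when median AUC fell below 0.1.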

CN1CCCC(CC2c3ccccc3Sc3ccccc32)C1 (stereo not given) [Metixene hydrochloride]
inactive: [1] 0.987 | Shigella flexneri 1 | Vibrio cholerae 0.944 | [2] 1 | P. vulgatus RND KO 0.774 | P. vulgatus WT 0.704 | [3] 1.01 | [4] 0.923

O=C1CCC(N2C(=O)c3ccccc3C2=O)C(=O)N1 (stereo not given) [Thalidomide]
inactive: [1] 0.994 | Shigella flexneri 0.971 | Vibrio cholerae 0.996 | [2] 0.988 | P. vulgatus RND KO 0.999 | P. vulgatus WT 1.01 | [3] 1 | [4] 1

CNCCC=C1c2ccccc2CCc2ccccc21 [Nortriptyline hydrochloride]
inactive: [1] 0.998 | Shigella flexneri 0.991 | Vibrio cholerae 0.937 | [2] 0.992 | P. vulgatus RND KO 0.99 | P. vulgatus WT 1.01 | [3] 1 | [4] 0.971

Clc1ccc(CO/N=C(\Cn2ccnc2)c2ccc(Cl)cc2Cl)c(Cl)c1 [Oxiconazole nitrate]
inactive: [1] 1.02 | Shigella flexneri 1.04 | Vibrio cholerae 1.05 | [2] 0.983 | P. vulgatus RND KO 1.01 | P. vulgatus WT 1.04 | [3] 1 | [4] 0.909

CCCC1O[C@@H]2C[C@H]3[C@@H]4CCC5=CC(=O)C=C[C@]5(C)[C@H]4[C@@H](O)C[C@]3(C)[C@]2(C(=O)CO)O1 (stereo not given in full) [Budesonide]
inactive: [1] 0.978 | Shigella flexneri 0.995 | Vibrio cholerae 0.987 | [2] 0.989 | P. vulgatus RND KO 0.968 | P. vulgatus WT 0.999 | [3] 0.991 | [4] 0.984

CCN[C@H]1CN(CCCOC)S(=O)(=O)c2sc(S(N)(=O)=O)cc21 [Brinzolamide]
inactive: [1] 0.965 | Shigella flexneri 0.952 | Vibrio cholerae 0.965 | [2] 0.989 | P. vulgatus RND KO 0.986 | P. vulgatus WT 0.973 | [3] 0.995 | [4] 1

CCCCC1C(=O)N(c2ccccc2)N(c2ccccc2)C1=O [Phenylbutazone]
inactive: [1] 1.01 | Shigella flexneri 0.991 | Vibrio cholerae 0.973 | [2] 1.01 | P. vulgatus RND KO 1.03 | P. vulgatus WT 1.07 | [3] 1 | [4] 0.964

CC(=O)Nc1ccc(O)cc1 [Acetaminophen]
inactive: [1] 0.992 | Shigella flexneri 0.99 | Vibrio cholerae 0.997 | [2] 0.996 | P. vulgatus RND KO 1.02 | P. vulgatus WT 1.01 | [3] 1 | [4] 0.998

Oc1c(Cl)cc(Cl)c2cccnc12 [Chloroxine]
active: [1] 0.922 | Shigella flexneri 0.884 | Vibrio cholerae 0.0387 | [2] 0.652 | P. vulgatus WT 0.0729
inactive: P. vulgatus RND KO 0.32 | [3] 0.969 | [4] 0.568

O=C(O[C@@H]1C[C@@H]2C[C@H]3C[C@H](C1)N2CC3=O)c1c[nH]c2ccccc12 [Dolasetron mesilate]
inactive: [1] 1.04 | Shigella flexneri 1.01 | Vibrio cholerae 0.999 | [2] 1.01 | P. vulgatus RND KO 1.02 | P. vulgatus WT 1.04 | [3] 1.01 | [4] 0.984

CCc1cccc2c3c([nH]c12)C(CC)(CC(=O)O)OCC3 (stereo not given) [Etodolac]
inactive: [1] 1.01 | Shigella flexneri 1.06 | Vibrio cholerae 1.06 | [2] 1.02 | P. vulgatus RND KO 0.99 | P. vulgatus WT 1.01 | [3] 1.02 | [4] 1.02

COc1ccc(NS(=O)(=O)c2ccc(N)cc2)nn1 [Sulfamethoxypyridazine]
inactive: [1] 1.02 | Shigella flexneri 1.04 | Vibrio cholerae 1.03 | [2] 0.996 | P. vulgatus RND KO 1.02 | P. vulgatus WT 1.04 | [3] 1.01 | [4] 0.986

CC(Oc1c(Cl)cccc1Cl)C1=NCCN1 (stereo not given) [Lofexidine]
inactive: [1] 1.01 | Shigella flexneri 1 | Vibrio cholerae 1.01 | [2] 1.01 | P. vulgatus RND KO 1.02 | P. vulgatus WT 1.03 | [3] 1.02 | [4] 1

CNCCC=C1c2ccccc2C=Cc2ccccc21 [Norcyclobenzaprine]
inactive: [1] 0.983 | Shigella flexneri 0.935 | Vibrio cholerae 0.888 | [2] 0.996 | P. vulgatus RND KO 0.943 | P. vulgatus WT 0.926 | [3] 0.994 | [4] 0.968

NS(=O)(=O)Cc1noc2ccccc12 [Zonisamide]
inactive: [1] 1.01 | Shigella flexneri 0.997 | Vibrio cholerae 0.997 | [2] 1 | P. vulgatus RND KO 1 | P. vulgatus WT 1 | [3] 0.998 | [4] 1.01

COc1ccc(C2CNC(=O)C2)cc1OC1CCCC1 (stereo not given) [Rolipram]
inactive: [1] 0.976 | Shigella flexneri 0.948 | Vibrio cholerae 0.945 | [2] 0.984 | P. vulgatus RND KO 1.01 | P. vulgatus WT 1.02 | [3] 1.01 | [4] 0.98

COc1ccc2c3c1O[C@H]1C[C@@H](O)C=C[C@@]31CCN(C)C2 [Galanthamine hydrobromide]
inactive: [1] 0.995 | Shigella flexneri 0.95 | Vibrio cholerae 0.986 | [2] 1.02 | P. vulgatus RND KO 0.998 | P. vulgatus WT 1 | [3] 1 | [4] 0.995

C[C@]12CC[C@@H]3c4ccc(O)cc4CC[C@H]3[C@@H]1CCC2=O [Estrone]
active: Vibrio cholerae 0.0258
inactive: [1] 0.984 | Shigella flexneri 0.96 | [2] 0.975 | P. vulgatus RND KO 0.977 | P. vulgatus WT 0.964 | [3] 0.999 | [4] 0.974

CC1(C)S[C@@H]2[C@H](NC(=O)[C@H](N)c3ccc(O)cc3)C(=O)N2[C@H]1C(=O)O [Amoxicillin]
active: [1] 0.00744 | Shigella flexneri 0.0257 | Vibrio cholerae 0.68 | [2] 0.0346 | P. vulgatus RND KO 0.0144 | P. vulgatus WT 0.0118 | [3] 0.00737 | [4] 0.00653

OCCN1C[C@H](O)[C@@H](O)[C@H](O)[C@H]1CO [Miglitol]
inactive: [1] 0.991 | Shigella flexneri 0.971 | Vibrio cholerae 0.986 | [2] 0.991 | P. vulgatus RND KO 1 | P. vulgatus WT 0.995 | [3] 1.01 | [4] 0.988

COc1ccccc1O [Guaiacol]
inactive: [1] 0.991 | Shigella flexneri 0.976 | Vibrio cholerae 0.992 | [2] 0.999 | P. vulgatus RND KO 0.99 | P. vulgatus WT 1 | [3] 0.997 | [4] 1

CC(C)n1c(/C=C/C(O)CC(O)CC(=O)O)c(-c2ccc(F)cc2)c2ccccc21 (stereo not given) [Fluvastatin sodium salt]
inactive: [1] 0.985 | Shigella flexneri 0.995 | Vibrio cholerae 0.997 | [2] 0.996 | P. vulgatus RND KO 1 | P. vulgatus WT 1 | [3] 1 | [4] 0.931

CC(=O)Oc1cc(C(F)(F)F)ccc1C(=O)O [Triflusal]
inactive: [1] 0.964 | Shigella flexneri 0.949 | Vibrio cholerae 0.959 | [2] 0.954 | P. vulgatus RND KO 0.979 | P. vulgatus WT 1 | [3] 0.995 | [4] 0.955

Clc1ccc2c(c1)CCc1cccnc1C2=C1CCNCC1 [Desloratadine]
inactive: [1] 1.02 | Shigella flexneri 0.975 | Vibrio cholerae 1 | [2] 0.998 | P. vulgatus RND KO 0.959 | P. vulgatus WT 0.961 | [3] 0.988 | [4] 0.996

Cn1ccnc1S [Methimazole]
inactive: [1] 1.01 | Shigella flexneri 1.02 | Vibrio cholerae 1.02 | [2] 1.01 | P. vulgatus RND KO 0.996 | P. vulgatus WT 1.01 | [3] 1 | [4] 0.988

C[C@]12CCC(=O)C=C1CC[C@@H]1[C@@H]2[C@@H](O)C[C@@]2(C)[C@H]1CC[C@]2(O)C(=O)CO [Hydrocortisone]
inactive: [1] 0.983 | Shigella flexneri 0.969 | Vibrio cholerae 0.97 | [2] 1.01 | P. vulgatus RND KO 0.98 | P. vulgatus WT 0.994 | [3] 0.999 | [4] 0.996

CC(C)NCC(O)c1ccc(O)c(O)c1 (single isomer, unassigned; (+)) [(+) Isoproterenol-(+)-bitartrate salt]
inactive: [1] 1.02 | Shigella flexneri 1.02 | Vibrio cholerae 1.03 | [2] 0.913 | P. vulgatus RND KO 1.01 | P. vulgatus WT 1.03 | [3] 1.01 | [4] 0.984

Nc1c2c(nc3ccccc13)CCCC2 [Tacrine hydrochloride]
inactive: [1] 0.995 | Shigella flexneri 1.03 | Vibrio cholerae 1.02 | [2] 0.98 | P. vulgatus RND KO 0.999 | P. vulgatus WT 1.06 | [3] 0.986 | [4] 0.992

O=C(OCCOCCO)c1ccccc1Nc1cccc(C(F)(F)F)c1 [Etofenamate]
inactive: [1] 1.01 | Shigella flexneri 0.979 | Vibrio cholerae 0.977 | [2] 0.991 | P. vulgatus RND KO 0.832 | P. vulgatus WT 0.909 | [3] 1 | [4] 0.858

Cc1cc(C(C)(C)C)c(O)c(C)c1CC1=NCCN1 [Oxymetazoline hydrochloride]
inactive: [1] 0.997 | Shigella flexneri 0.994 | Vibrio cholerae 1 | [2] 1 | P. vulgatus RND KO 0.994 | P. vulgatus WT 0.988 | [3] 1.01 | [4] 0.985
